# Data taken from the OligoGym collection.
# Molecular target: SCN4A
# Experiment: pooled miR-30 sensor sort-seq; sequence = guide strand
# Conditions: shRNA
# Also: reference of the scale not given here.
row,Sequence,sensor-assay potency score (higher = more potent)
1,TGCAGTAGTAGAACTTGCCGGC,0.0253
2,TGCTCGACAATCTTGAAGCAGG,-1.33
3,TTGATGCAGTAGTAGAACTTGC,-0.382
4,TAGTCCTGTGTCATGAGGCGGA,-0.484
5,TTGAGCACGATGCAGATGGTGA,-0.925
6,TTCAGAACCATCTCTGCTGTGA,0.403
7,TTGACCTTGACATTGAGCCAGC,-0.555
8,TACTCCACATTCTTGGACCAGG,-1.18
9,TTGTAGTCAGCTGTGCTGCAGA,-0.246

# Molecular target: SDHAF1
# Experiment: as above
# Conditions: shRNA
row,Sequence,sensor-assay potency score (higher = more potent)
1,TGGACTGTCGCCGTCGTCAGGC,-0.932
2,TACTCGATGCGCAGCACGTCGG,-1.32
3,TCCTTGGACTGTCGCCGTCGTC,-1.69
4,ATGCTGCCGGAACTCTGCCCGC,-1.77
5,TTGGACTGTCGCCGTCGTCAGG,-1.17
6,TCGTGGGGGTTCCTTGGACTGT,-2.02
7,ACTGTCGCCGTCGTCAGGCTGG,-1.04
8,TACAGGCTCAGAACCTGCCTCT,-0.402
9,TGTCGCCGTCGTCAGGCTGGGA,-1.53
10,ATGCGCAGCACGTCGGACCGCG,-1.11
11,TCGATGCGCAGCACGTCGGACC,-1.24
12,TGCGCAGCACGTCGGACCGCGG,-1.5

# Molecular target: SDR9C7
# Experiment: as above
# Conditions: shRNA
row,Sequence,sensor-assay potency score (higher = more potent)
1,TTAGGATGAAATCTGTCACAGG,-0.552
2,ATGCTGTTGATGACATCTCTGA,-0.812
3,TTGTTCGCCCACTTTGTCCCTC,-0.717
4,TTCGCTCTTGGTGACATCCAGT,-0.405
5,TTGCCGAGAATGGCTGTCCGAT,-0.982
6,TAACTTGTCAGTATAGATGCGG,-0.0735
7,TAGAGCTCACGCCTTATGCTGT,-0.719
8,TTGATGACATCTCTGACTCTGG,0.0736
9,AACTTGTCAGTATAGATGCGGA,-0.682
10,TTGCAGTTCTTGAACCAGCGAT,-0.518
11,TTGATGCTTTCGCTCTTGGTGA,-1.21
12,TTATGTTTTTTAACTTGTCAGT,-0.963

# Molecular target: SEC11C
# Experiment: as above
# Conditions: shRNA
row,Sequence,sensor-assay potency score (higher = more potent)
1,TTTGATTACTCTGTGAACTATT,-0.483
2,TCATGAACTTTGATTACTCTGT,0.434
3,TAAAACCTGGTAATAGAGCTGG,-0.222
4,TGAACTATTGGAATGTCTCGTC,0.149
5,TTCAACTTTAAAAACAACTATT,-1.15
6,TAGTCATTCATTATTATGGTGA,-0.647
7,TGAACTTTGATTACTCTGTGAA,0.177
